According to PubChem BioAssay (NCI):
Compounds without any hit were thinned out: in the full panel of roughly 83,000, 20% have a hit.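 Testing used 96-well plates and a 48-hour single-concentration exposure. Example: -40 means 40% of the starting cells died.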 A number with no mark means an inactive call. Calls of active or inactive are those of the source. The calls were made as follows: active = growth percent below 10; inactive = the rest.

Key:
Test in all cases: NCI-60 one-dose screen, 48 h (100 = growth as untreated, 0 = no growth, -100 = all killed)
Conditions in all cases: 10 µM unless noted
RPMI-8226 leukemia = test system: RPMI-8226 leukemia
OVCAR-5 ovarian = test system: OVCAR-5 ovarian
OVCAR-4 ovarian = test system: OVCAR-4 ovarian
SK-OV-3 ovarian = test system: SK-OV-3 ovarian
IGROV1 ovarian = test system: IGROV1 ovarian
HS 578T breast = test system: HS 578T breast
NCI/ADR-RES ovarian = test system: NCI/ADR-RES ovarian
T-47D breast = test system: T-47D breast
BT-549 breast = test system: BT-549 breast
MDA-MB-435 melanoma = test system: MDA-MB-435 melanoma
SW-620 colon = test system: SW-620 colon
MCF7 breast = test system: MCF7 breast
HCT-116 colon = test system: HCT-116 colon
HCC-2998 colon = test system: HCC-2998 colon
KM12 colon = test system: KM12 colon
OVCAR-3 ovarian = test system: OVCAR-3 ovarian
OVCAR-8 ovarian = test system: OVCAR-8 ovarian

Compound | growth (RPMI-8226 leukemia) | growth (OVCAR-5 ovarian) | growth (OVCAR-4 ovarian) | growth (SK-OV-3 ovarian) | growth (IGROV1 ovarian) | growth (HS 578T breast) | growth (NCI/ADR-RES ovarian) | growth (T-47D breast) | growth (BT-549 breast) | growth (MDA-MB-435 melanoma) | growth (SW-620 colon) | growth (MCF7 breast) | growth (HCT-116 colon) | growth (HCC-2998 colon) | growth (KM12 colon) | growth (OVCAR-3 ovarian) | growth (OVCAR-8 ovarian)
CCOC(=O)c1c(C)nc2c(c1N)/C(=C/c1ccccn1)C(=O)N2Cc1ccccc1 | -25.8% (active) | 64.1% | 47.8% | 65.9% | -10.6% (active) | 33.2% | -3.17% (active) | 9.22% (active) | 15.9% | 11.2% | 1.97% (active) | 2.76% (active) | -21.8% (active) | 11.2% | 12.2% | – | –
COc1ccc(C(C)c2cc(OC)c(OC)c(OC)c2)cc1 (configuration not stated) | 15.3% | 50.3% | 34.3% | 33.2% | 28.5% | 37.5% | 13.8% | 63.1% | 24.6% | -42.6% (active) | 27% | 13.8% | 4.67% (active) | 30.2% | 9.1% (active) | -14.1% (active) | –
C=C(C)[C@@H]1CCC=C2CC[C@]3(C)[C@H](CC[C@@H]4[C@@]5(C)CCCNC(C)(C)[C@@H]5CC[C@]43C)[C@H]21 | -11.9% (active) | 56.4% | 36.7% | 112% | 23.5% | 97.2% | 55.1% | 60.2% | 89.2% | 16.8% | -50.2% (active) | 0.921% (active) | -54.8% (active) | 5.32% (active) | 19.9% | 41.2% | –
O=C(Nc1cc(Nc2ncccc2-c2ncnc3nc[nH]c23)ccc1F)c1cc(C(F)(F)F)cc(C(F)(F)F)c1 | -13% (active) | -41% (active) | -48.5% (active) | -18% (active) | 2.77% (active) | -19.1% (active) | -20.8% (active) | 11.1% | -25.2% (active) | 6.76% (active) | 13.1% | -2.67% (active) | -43% (active) | -83.4% (active) | -55.9% (active) | -1.23% (active) | –
O=Cc1[nH]c(Sc2ccccc2)c2ccccc12 | 7.59% (active) | 87.4% | 58.3% | 83.5% | 88.2% | 64.9% | 69.7% | 44.1% | 53.4% | 81.7% | 81.1% | 72.2% | 60.6% | 109% | 81.2% | 50.4% | –
CCOC(=O)c1c(C)nc2c(c1N)CC(=O)N2CCc1ccccc1 | -6.34% (active) | 53.3% | 62.8% | 45.6% | 28.7% | 41.1% | 30.1% | 53.9% | -17.1% (active) | 8.84% (active) | -67.5% (active) | 11.8% | 6.98% (active) | 64.4% | 16.1% | – | –
COc1cc(C2CC(c3ccc(Nc4nc(NCCO)nc(NCCO)n4)cc3)=NN2c2cc(Cl)cc(Cl)c2)cc(OC)c1OC (configuration not stated) | -13.8% (active) | 54.6% | -20.1% (active) | 108% | 4.18% (active) | -14.5% (active) | 53.1% | 75.4% | -27.2% (active) | -15.9% (active) | -4.18% (active) | -60.9% (active) | 9.76% (active) | 24.4% | -25.6% (active) | -22.5% (active) | –
COc1cc(-c2csc(NC(=O)Nc3ccc(C(F)(F)F)cc3)n2)cc(OC)c1OC | -11.5% (active) | 33% | 13.4% | -3.3% (active) | 42.8% | 6.93% (active) | -1.59% (active) | -3.68% (active) | -8.1% (active) | -26.9% (active) | 14.8% | 0.456% (active) | 5.03% (active) | 19.3% | 7.27% (active) | 1.73% (active) | –
CC(=O)O[C@@H]1C[C@]2(C)[C@H]3[C@H](O)C[C@@H]4C5=CC(C)(C)CC[C@]5(C)CC[C@@]4(C)[C@]3(C)CC[C@H]2C(C)(C)[C@H]1O | – | 106% | 106% | 107% | 106% | 99.1% | 104% | 82.3% | 102% | 99.8% | 98.7% | – | – | 107% | 105% | 101% | 104%
COc1ccc(-c2cc(C(=O)N3N=C(c4ccc(N)cc4)CC3c3ccc(OC)cc3)c3cc(OC)ccc3n2)cc1 (configuration not stated) | – | 103% | 71.9% | 78.3% | 50.8% | 45.9% | -8.76% (active) | 43.4% | 66.4% | 3.45% (active) | 30.1% | 14.2% | 7.78% (active) | 91.6% | 22.5% | 22% | 22.1%
CC(=O)Oc1c2c(nc3c1c1ccccc1n3Cc1ccccc1)-c1ccccc1C2 | – | 97% | 83.9% | 92% | 81.1% | 94.4% | 85.5% | 56.7% | 104% | 98.2% | 98.8% | 51.1% | 73.5% | 87.9% | 88.7% | 79% | 88.4%
Cn1nc(C(F)(F)F)c(-c2cc(C(F)(F)F)cc(C(F)(F)F)c2)c1-c1ccc(OCc2ccc(Cl)cc2)cc1O | – | 29.1% | 20.7% | -13.5% (active) | 31.4% | 4.39% (active) | 1.98% (active) | -11.6% (active) | 2.72% (active) | 11.4% | 13.1% | 3.01% (active) | 3.65% (active) | 5.78% (active) | 5.04% (active) | 7.02% (active) | 8.36% (active)
Nc1ccc(C2=NN(C(=O)c3cc(-c4ccc(Cl)cc4)nc4ccccc34)C(c3ccccc3)C2)cc1 (configuration not stated) | – | 73.4% | 63.1% | 24.6% | 50.9% | 29.4% | 12.7% | 30.8% | 35.1% | – | 22.5% | 12.7% | 24.7% | 59.6% | 24.5% | 3.55% (active) | 37.5%
C/C(=N/Nc1nc2ccccc2n1C)c1ccccn1 | – | 35.3% | 20.8% | -0.894% (active) | 18% | 44.5% | -7.51% (active) | 8.05% (active) | 13.5% | 32.5% | 23.6% | 3.47% (active) | 2.75% (active) | 39.3% | 19.7% | 10.3% | 0.773% (active)
C=C(C)[C@@H]1CC[C@]2(C(=O)N=C=S)CC[C@]3(C)[C@H](CC[C@@H]4[C@@]5(C)CCC(=O)C(C)(C)[C@@H]5CC[C@]43C)[C@@H]12 | – | 49.1% | 31.4% | 14.7% | 66.2% | 33% | 28.2% | 18.1% | 47.3% | 47.1% | 28.8% | 16.4% | 13.8% | 43.3% | 21.2% | 25.7% | 24.3%
Nc1ccc(C(=O)Nc2cccc(C(=O)Nc3ccc4c(O)c(N=Nc5ccc(N=Nc6ccc(S(=O)(=O)O)cc6)cc5)c(S(=O)(=O)O)cc4c3)c2)cc1 | – | 106% | 101% | 101% | 102% | 106% | 99.2% | 108% | 111% | 106% | 105% | 94.8% | 91.8% | 98% | 104% | 107% | 110%
COc1ccc2cc(/C=C3\N=C(c4cc(OC)c(OC)c(OC)c4)OC3=O)c(OC)nc2c1 | – | 108% | 101% | 96.5% | 109% | 97.2% | 105% | 96.5% | 104% | 106% | 100% | 99.8% | 97.9% | 102% | 98.9% | 109% | –
COc1cc(-c2csc(NC(=O)Nc3ccc(Cl)cc3)n2)cc(OC)c1OC | – | 76.9% | 9.02% (active) | 53.5% | 42.6% | 58.9% | 7% (active) | -7.45% (active) | 31.9% | 18.1% | 42.1% | 8.71% (active) | 17.8% | 38.9% | 13.4% | 19.4% | 10.4%
